tim10-1 inh: tim10-1 yeast growth inhibition; inhibition, % at 20 µM; AID 463190; S. cerevisiae tim10-1 ts strain growth, BacTiter-Glo, 24 h; 330,000 compounds, 2.2% hits;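 active = inhibition of at least 40%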;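 note: mutant grown at 25 °C; 0% = DMSO wells with yeast and 100% = wells holding no yeast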
TIM10 inh: growth inhibitors of TIM10 yeast strain; inhibition, % at 10 µM; 330,000 compounds, 1.4% hits; S. cerevisiae TIM10 strain growth, BacTiter-Glo luminescence, 24 h;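 active = inhibition of 40% or more at the single tested concentration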;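 note: wild-type TIM10 isogenic control strain grown at permissive 25 °C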
tim23-1 inh: tim23-1 yeast growth inhibition; inhibition, % at 20 µM; AID 463212; 330,000 compounds, 1.3% hits; S. cerevisiae tim23-1 growth, BacTiter-Glo luminescence, 24 h;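 active = growth inhibition of the mutant yeast at or above 50%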;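 note: temperature-sensitive mutant grown at 25 °C; plate controls were DMSO-treated mutant yeast for no effect and medium wells lacking yeast for full effect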
NALP1 inh: NALP1 inhibition. S. cerevisiae NALP1/ASC/caspase-1 growth, X-gal OD620, 72 h. inhibition, % at 10 µM. 280,000 compounds, 0.61% hits. AID 2071; in the data active = inhibition mostly above about 24%, no sharp cut-off; inactive = mostly below about 32%
NALP3 yeast inh: blocks the NALP3 inflammasome reconstituted in yeast; Yeast reconstituted NLRP3/ASC/caspase-1, beta-gal luminescence, 24 h; inhibition, % at 10 µM; 330,000 compounds, 0.39% hits; AID 2825;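 active = inhibition of 50% or more; inactive = inhibition below 50%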;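 note: plate controls were induced DMSO wells for no effect and uninduced yeast grown without galactose for full effect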
V-ATPase pH: yeast V-ATPase proton transport regulation by pHLuorin | S. cerevisiae, pHLuorin cytosolic pH fluorescence | 350,000 compounds, 0.37% hits | response, % at 10 µM; in the data active = response mostly above about 7.3%, no sharp cut-off; inactive = mostly below about 5.4%; note: actives read high
V-ATPase pH SP: yeast V-ATPase proton transport regulation; shares compounds with V-ATPase pH; S. cerevisiae pHLuorin cytosolic pH; response, % at 10 µM; 980 compounds, 2% hits; in the data active = response above about 24%;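 note: plate controls were vehicle wells for no effect and positive control wells for full effect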
Numbers without * were called inactive; · = no result given. Rows were chosen to be rich in hits. Some 4.2% of all compounds tested hit in one or more screens of this group.

SMILES	tim10-1 inh	TIM10 inh	tim23-1 inh	NALP1 inh	NALP3 yeast inh	V-ATPase pH	V-ATPase pH SP
COc1cccc(N2C(=O)/C(=C\c3cccs3)NC2=S)c1	-3	2	10	1	-7	21*	-4
O=C(CNS(=O)(=O)c1ccccc1)NCC(=O)OCc1ccc(Cl)cc1	9	-17	1	·	11	0	·
COc1cc(CNn2cn[nH]c2=S)ccc1OCC(=O)NC(C)(C)C	-2	-9	9	7	8	8.9*	-3
CN(CC(O)COc1ccc2ccccc2c1)C1CCCCC1 (stereo not drawn)	-11	-6	-7	14	26	0	·
CSc1nnc(-c2ccccc2)o1	-26	-7	11	2	-8	0	1
CCOc1ccc(-n2c(SCC(=O)NCc3ccco3)nc3ccccc3c2=O)cc1	-1	8	14	-5	-1	1	·
Cc1nnc(NC(=O)Oc2ccccc2)s1	17	16	17	12	-1	-1	·
COc1ccc(CCc2nnc(N)s2)cc1OC	-2	1	4	11	17	-5	·
Cc1ccc(NC2OC(C(O)CO)C(O)C2O)cc1[N+](=O)[O-] (stereo not drawn)	0	-5	-8	13	-6	36*	-4
O=C(O)/C(=C\c1cccs1)Sc1nnc(-c2ccc(F)cc2)o1	7	-32	-8	-2	2	0	2
CCOC(=O)Cn1c(=O)n(CC(=O)OCC)c2ccccc21	9	-4	12	11	-23	2	-2
CCOC(=O)Cn1c(=O)c(-c2ccccc2NC)nc2ccccc21	-3	-2	8	6	23	-1	1
CCC(CC)c1nnc(NC(=O)Oc2ccccc2)s1	31	5	38	-5	12	17*	3
COc1cccc(NC(=S)NNC(=O)c2ccccc2OC(F)F)c1	31	12	15	8	17	9.4*	9
c1ccc(CSC2=NCCCN2)cc1	14	-18	10	-3	5	2	0
CCOC(=O)Cc1nc2ccccc2n(CC#N)c1=O	0	5	10	2	18	1	-53
CCOc1ccc(CCNC(=O)CSc2cc(=O)n(CC)c3ccccc23)cc1OCC	20	15	11	3	6	14*	-3
COc1ccc(NC(=O)c2ccccc2-c2ccccc2)cc1	9	6	-7	6	26	0	·
O=C(O)Cn1c(=O)c(-c2ccccc2)nc2ccccc21	-1	-6	-8	2	11	-1	·
COc1ccc(Nc2ncnc3c2cnn3-c2ccccc2)cc1OC	-19	3	-2	17	24	11*	5
COc1cc(OC)c(NC(=O)c2sc3ncn(CC(=O)N4CCOCC4)c(=O)c3c2C)cc1Cl	6	0	6	-6	8	6.4*	-12
O=c1c(C=Nc2ccc(Cl)cc2)c[nH]n1-c1cccc(Cl)n1	1	12	-15	-7	-9	11*	-4
CC1(C)C2C/C(=N\O)C(C)(/[N+]([O-])=C/c3cccc([N+](=O)[O-])c3)CC21 (stereo not drawn)	7	17	15	7	16	0	·
CCc1nc(SCc2cc(=O)[nH]c3ccccc23)c2c(C)c(C)sc2n1	·	·	·	·	·	4	·
N#CCc1c(C#N)c(N)nc(N2CCCC(O)C2)c1C#N (stereo not drawn)	0	3	0	-8	25	11*	0
Cc1c(OC(C)C(=O)NCC(O)c2ccccc2)ccc2c3c(c(=O)oc12)CCCC3 (stereo not drawn)	18	9	18	-164	9	10*	2
COC(=O)Cn1c(=O)c(C)nc2ccccc21	9	-9	-8	-3	12	-2	-3
Cc1ccc(C(=O)Nc2ncc(C)s2)o1	28	5	23	5	27	8.8*	0
C=CCOc1ccc(CNn2c(C)n[nH]c2=S)cc1OC	4	3	8	14	12	10.0*	1
Cc1cccc(C(=O)Nc2ccnc(-c3ccncc3)n2)c1	-3	12	0	-14	7	8.5*	0

Compound activity from PubChem.
